Data reported in PubChem BioAssay (Tox21).
Values joined by “and” are separate entries in the source; they are usually repeats but may differ in a detail not shown here. Equal entries are not always repeated. Active and inactive are the calls of the source. Unless noted, calls come from the whole dose curve.

Assays:
[1] = qHTS assay to identify small molecule antagonists of the thyroid receptor (TR) signaling pathway (AID 743065; active = well fitted curve in the direction sought with a large enough effect in the repeat runs; inconclusive = weak or mixed curves; inactive = no such curve, though single readings can be large; an effect the other way counts as inactive or inconclusive; note: nearly all actives have a fitted effect of over 55% in size)
Summary of the method: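 GH3.TRE-Luc rat pituitary cells (two TREs driving luciferase) were dosed with compound, then stimulated with 1 nM T3 (final) for 23.5 h at 37 C. ONE-Glo luminescence was the read-out, with CellTiter-Fluor fluorescence as the cytotoxicity counter-screen.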

[2] = tested on: thyroid hormone receptor (rat, GH3 cells); test: qHTS assay to identify small molecule agonists of the thyroid receptor (TR) signaling pathway (AID 743066)
[3] = qHTS assay to identify small molecule antagonists of the estrogen receptor alpha (ER-alpha) signaling pathway - cell viability counter screen (AID 743074);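 note: HEK293 cells carrying ER-alpha-UAS-bla reporter stimulated with 17beta-estradiol; nearly all actives have a fitted effect of over 45% in size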
[4] = qHTS assay to identify small molecule antagonists of the estrogen receptor alpha (ER-alpha) signaling pathway using the BG1 cell line - cell viability counter screen (AID 743081; active = well fitted curve in the direction sought with a large enough effect in the repeat runs; inconclusive = weak or mixed curves; inactive = no such curve, though single readings can be large; an effect the other way counts as inactive or inconclusive;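 note: compound given together with 17beta-estradiol as the ER stimulus; nearly all actives have a fitted effect of over 45% in size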)
Aromatase (Homo sapiens) = Aromatase (Homo sapiens) (UniProt P11511); test: qHTS assay to identify aromatase inhibitors (AID 743083; active = well fitted curve in the direction sought with a large enough effect in the repeat runs; inconclusive = weak or mixed curves; inactive = no such curve, though single readings can be large; an effect the other way counts as inactive or inconclusive; note: nearly all actives have a fitted effect of over 55% in size)
[5] = molecular target: Estrogen receptor (Homo sapiens) (UniProt P03372); test: qHTS assay to identify small molecule agonists of the estrogen receptor alpha (ER-alpha) signaling pathway (AID 743075);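 note: HEK293 GripTite cells with ER-alpha and UAS-driven beta-lactamase reporter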
[6] = molecular target: Estrogen receptor (Homo sapiens) (UniProt P03372); test: qHTS assay to identify small molecule agonists of the estrogen receptor alpha (ER-alpha) signaling pathway using the BG1 cell line (AID 743079; active = well fitted curve in the direction sought with a large enough effect in the repeat runs; inconclusive = weak or mixed curves; inactive = no such curve, though single readings can be large; an effect the other way counts as inactive or inconclusive; note: nearly all actives have a fitted effect of over 20% in size); conditions: BG1Luc4E2 cells, ERE-luciferase agonist, 22 h; activation: at 70.3 µM (top of the series)
[7] = molecular target: Estrogen receptor (Homo sapiens) (UniProt P03372); test: qHTS assay to identify small molecule antagonists of the estrogen receptor alpha (ER-alpha) signaling pathway (AID 743069; active = well fitted curve in the direction sought with a large enough effect in the signal ratio in the repeat runs, not every such curve was filed as active; inconclusive = weak or mixed curves, or effect the other way; inactive = no such curve, though single readings can be large or run the other way; the % refers to the signal ratio)
Summary of the method: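 Reporter cells (ER-alpha-bla, HEK293 background) are conditioned overnight in stripped-serum medium (2% charcoal-stripped FBS). Compound and 17beta-estradiol exposure runs 18 hr at 37C, 5% CO2.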

[8] = qHTS assay to identify small molecule antagonists of the estrogen receptor alpha (ER-alpha) signaling pathway using the BG1 cell line (AID 743080);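 note: BG1 cells stimulated with 17beta-estradiol alongside compound; nearly all actives have a fitted effect of over 25% in size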
Summary of the method: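 BG1Luc4E2, endogenous ER-alpha, 4xERE-luc; 5 d charcoal-stripped FBS, phenol red free; 24 h plating; cpd + 17beta-estradiol 21.5 h, 37 C/5% CO2; CellTiter-Fluor viability 30 min, then ONE-Glo luciferase 30 min RT.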
% is set by controls: 0 for no effect and ±100 for the full control effect; potency is the fitted concentration of half-maximal effect.

Chain of Aromatase (Homo sapiens) (P11511 whole entry, looked up): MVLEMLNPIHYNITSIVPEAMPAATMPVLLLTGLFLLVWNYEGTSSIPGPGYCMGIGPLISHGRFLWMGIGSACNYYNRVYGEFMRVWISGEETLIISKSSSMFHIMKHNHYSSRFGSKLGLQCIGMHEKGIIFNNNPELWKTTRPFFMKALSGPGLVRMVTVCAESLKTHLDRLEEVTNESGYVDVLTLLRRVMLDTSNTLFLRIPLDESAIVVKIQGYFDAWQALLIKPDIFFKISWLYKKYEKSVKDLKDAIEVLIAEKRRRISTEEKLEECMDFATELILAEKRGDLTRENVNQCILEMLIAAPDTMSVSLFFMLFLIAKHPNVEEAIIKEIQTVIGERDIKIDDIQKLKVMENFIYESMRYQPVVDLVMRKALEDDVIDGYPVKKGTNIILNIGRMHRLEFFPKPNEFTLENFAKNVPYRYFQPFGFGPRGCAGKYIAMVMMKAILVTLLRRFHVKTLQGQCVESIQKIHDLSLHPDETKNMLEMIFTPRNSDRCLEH
Chain of Estrogen receptor (Homo sapiens) (P03372 whole entry, looked up): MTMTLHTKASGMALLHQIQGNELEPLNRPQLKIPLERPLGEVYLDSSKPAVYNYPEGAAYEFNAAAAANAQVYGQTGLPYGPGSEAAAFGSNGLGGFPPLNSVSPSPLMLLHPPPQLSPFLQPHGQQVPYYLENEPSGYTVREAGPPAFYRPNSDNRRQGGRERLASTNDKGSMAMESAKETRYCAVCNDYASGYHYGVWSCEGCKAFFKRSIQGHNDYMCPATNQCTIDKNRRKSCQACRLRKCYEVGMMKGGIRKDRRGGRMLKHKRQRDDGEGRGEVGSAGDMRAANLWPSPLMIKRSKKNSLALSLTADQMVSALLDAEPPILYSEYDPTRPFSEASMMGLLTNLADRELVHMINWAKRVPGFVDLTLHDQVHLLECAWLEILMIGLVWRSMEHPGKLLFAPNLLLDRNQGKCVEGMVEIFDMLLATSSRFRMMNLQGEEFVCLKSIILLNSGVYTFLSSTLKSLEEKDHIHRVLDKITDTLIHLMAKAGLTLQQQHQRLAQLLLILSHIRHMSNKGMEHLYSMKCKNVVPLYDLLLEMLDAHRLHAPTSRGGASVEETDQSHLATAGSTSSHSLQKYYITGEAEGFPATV

COC(=O)c1ccccc1S(=O)(=O)NC(=O)Nc1nc(C)nc(OC)n1
inactive: Potency [1] | Potency [2] | Potency [3] | Potency [4] | Potency (Aromatase (Homo sapiens))

Cc1cc(C2CC2)nc(Nc2ccccc2)n1
active: Potency [1] 54.5 µM | Potency [6] 9.69 µM
inactive: Potency [2] | Potency [3] | Potency [5] | Potency (Aromatase (Homo sapiens))

C1=CCC=C1
inactive: Potency [1] | Potency [2] | Potency [3] | Potency [4]

COP(=O)(OC)O/C(=C\Cl)c1cc(Cl)c(Cl)cc1Cl
active: Potency [1] 27.3 µM | Potency [7] 24.5 µM [inconclusive] | Potency [8] 68.6 µM | Potency (Aromatase (Homo sapiens)) 30.6 µM
inactive: Potency [2] | Potency [4]

N#Cc1c2ccccc2cc2ccccc12
inactive: Potency [1] | Potency [2] | Potency [3] | Potency (Aromatase (Homo sapiens))

Clc1c(Cl)c(Cl)c(Cl)c(Cl)c1Cl
inactive: activity, negative = inhibition [1] 0.884% [at 8.44 µM] | activation [2] -1.24% [at 8.08 µM] | activity, negative = cytotoxicity [3] 18.2% [at 6.72 µM] | activity change, negative = cytotoxicity [4] 5.59% [at 8.47 µM]

CCOP(=S)(NC(C)C)Oc1ccccc1C(=O)OC(C)C (centres undefined)
active: Potency [1] 54.5 µM | Potency (Aromatase (Homo sapiens)) 38.6 µM
inactive: Potency [2] | Potency [7] | Potency [5] | Potency [6] | Potency [4]

O=C(Nc1ccc(F)cc1F)c1cccnc1Oc1cccc(C(F)(F)F)c1
inactive: Potency [1] | Potency [2] | Potency [3] | Potency [4] | Potency (Aromatase (Homo sapiens))

Nc1nc(N)c(N)c(N)n1
inactive: Potency [1] | Potency [2] | Potency [3] | Potency [8] | Potency (Aromatase (Homo sapiens))

CN1C(=O)[C@@H](NC(=O)c2cc3ccccc3[nH]2)N=C(c2ccccc2)c2ccccc21
inactive: Potency [2] | Potency [3] | Potency [4]
active: Potency [1] 5.96 µM

COP(=S)(OC)Oc1ccc([N+](=O)[O-])c(C)c1
inactive: Potency [1] | Potency [2] | Potency [3] | Potency [5] | Potency [6] | Potency [8] | Potency [4]

c1ccc2c(c1)cc1ccc3cccc4ccc2c1c34
inactive: Potency [1] | Potency [2] | Potency [3] | Potency (Aromatase (Homo sapiens))

c1csc(-c2ccc(-c3cccs3)s2)c1
active: Potency [2] 61.1 µM | Potency [6] 27.3 µM
inactive: Potency [1] | Potency [4] | Potency (Aromatase (Homo sapiens))

CN1CCc2cc3c(cc2C1O)OCO3 (centres undefined)
inactive: Potency [1] | Potency [2] | Potency [3] | Potency (Aromatase (Homo sapiens))

CCCCn1cc[n+](C)c1 (tested in a mixture with another compound)
inactive: Potency [1] | Potency [2] | Potency [3] | Potency [4] | Potency (Aromatase (Homo sapiens))

CCCCCCC[CH2][Sn]([Cl])([Cl])[CH2]CCCCCCC
inactive: Potency [2] | Potency [4]
active: Potency [1] 54.4 µM | Potency [3] 24.5 µM

N#Cc1c[nH]cc1-c1cccc2c1OC(F)(F)O2
inactive: Potency [3] | Potency [6] | Potency [4]
active: Potency [1] 12.2 µM | Potency [7] 13.8 µM [inhibitor] | Potency [5] 17.4 µM [inconclusive] | Potency [8] 48.6 µM | Potency (Aromatase (Homo sapiens)) 27.3 µM

COC(=O)c1cc(Oc2ccc(Cl)cc2Cl)ccc1[N+](=O)[O-]
active: Potency [1] 61.1 µM
inactive: Potency [2] | Potency [3] | Potency [4]

C#CCC1=C(C)C(OC(=O)C2C(C=C(C)C)C2(C)C)CC1=O (centres undefined)
inactive: Potency [3] | Potency [4]
active: Potency [1] 60.7 µM

COc1ccc2[nH]cc(CCN(C(C)C)C(C)C)c2c1
inactive: Potency [2] | Potency [3] | Potency [4] | Potency (Aromatase (Homo sapiens))

Brc1ccc(Oc2ccc(Br)cc2Br)c(Br)c1
inactive: Potency [2] | Potency [3] | Potency [5] | Potency [4] | Potency (Aromatase (Homo sapiens))
active: Potency [6] 19.4 µM

CCN(CC)C(=O)N[C@@H]1C=C2c3cccc4[nH]cc(c34)C[C@@H]2N(C)C1
inactive: Potency [2] | Potency [7] | Potency [3] | Potency [5] | Potency [6] | Potency [4]

CCOC(=O)CCN(SN(C)C(=O)Oc1cccc2c1OC(C)(C)C2)C(C)C
inactive: Potency [1] | Potency [3] | Potency [5] | Potency [6] | Potency [8] | Potency [4] | Potency (Aromatase (Homo sapiens))

Cc1ccn2nc(S(=O)(=O)Nc3c(F)cccc3F)nc2n1
inactive: Potency [3] | Potency [4] | Potency (Aromatase (Homo sapiens))

CCCCC(CC)COC(=O)c1ccccc1C(=O)OCC(CC)CCCC (centres undefined)
inactive: Potency [2] | Potency [7] | Potency [5] | Potency [6] | Potency [8] | Potency [4] | Potency (Aromatase (Homo sapiens))

CSC(=O)c1c(C(F)F)nc(C(F)(F)F)c(C(=O)SC)c1CC(C)C
inactive: Potency [3] | Potency [5] | Potency [6] | Potency [8] | Potency [4]
active: Potency (Aromatase (Homo sapiens)) 68.2 µM

CCCCCCCc1ccc(O)cc1
active: Potency [6] 24.3 µM
inactive: Potency [2] | Potency [7] | Potency [3] | Potency [5] | Potency [8] | Potency [4]

Fc1ccc(C(OCCN2CCN(CCCc3ccccc3)CC2)c2ccc(F)cc2)cc1
active: Potency [1] 7.5 µM | Potency [3] 15.1 µM | Potency [4] 21.1 µM | Potency (Aromatase (Homo sapiens)) 18.8 µM
inactive: Potency [5]

C[C@H]1[C@H](c2ccc(Cl)cc2)SC(=O)N1C(=O)NC1CCCCC1
active: Potency [1] 61.1 µM | Potency [8] 61.1 µM
inactive: Potency [3] | Potency [5] | Potency [4]

CCC[CH2][Sn]([CH2]CCC)([CH2]CCC)[O][Sn]([CH2]CCC)([CH2]CCC)[CH2]CCC
active: Potency [3] 0.852 µM | Potency (Aromatase (Homo sapiens)) 2.67 µM
inactive: activity, negative = inhibition [1] 7.29% [at 8.44 µM]

CCOP(=S)(OCC)SC(CCl)N1C(=O)c2ccccc2C1=O (centres undefined)
inactive: Potency [2] | Potency [3] | Potency (Aromatase (Homo sapiens))

[O-][Cl+3]([O-])([O-])O
inactive: Potency [3] | Potency [4] | Potency (Aromatase (Homo sapiens))

CCN(CC)Cc1nccn1-c1ccc([N+](=O)[O-])cc1C(=O)c1ccccc1Cl
inactive: Potency [2] | Potency [3]

COP(=S)(OC)Oc1nc(Cl)c(Cl)cc1Cl
inactive: Potency [2] | Potency [3] | Potency [5] | Potency [6] | Potency [8] | Potency [4] | Potency (Aromatase (Homo sapiens))

[Cl][Hg][c]1ccccc1
active: Potency [1] 0.0863 µM | Potency [3] 12.3 µM | Potency [5] 4.36 µM [fluorescent] | Potency [4] 30.6 µM | Potency (Aromatase (Homo sapiens)) 1.37 µM

Cc1ccc2cc3c(ccc4ccccc43)c3c2c1CC3
active: Potency [5] 6.18 µM [activator] | Potency [8] 0.546 µM
inactive: Potency [7] | Potency [3] | Potency [4]

Cc1c([N+](=O)[O-])c(C)c([N+](=O)[O-])c(C(C)(C)C)c1[N+](=O)[O-]
inactive: Potency [2] | Potency [3] | Potency [5] | Potency [6] | Potency [8] | Potency [4]

CCN(CC)CCc1c[nH]c2ccccc12
inactive: Potency [2] | Potency [7] | Potency [3] | Potency [5] | Potency [6] | Potency [8] | Potency [4]

C[N+]1(C)[C@@H]2CC[C@H]1CC(OC(=O)C(CO)c1ccccc1)C2 (some centres undefined)
inactive: Potency [2] | Potency [3] | Potency [8] | Potency [4] | Potency (Aromatase (Homo sapiens))

CCO/N=C(\CC)C1=C(O)CC(c2c(C)cc(C)cc2C)CC1=O (centres undefined)
inactive: Potency [2] | Potency [3] | Potency [5] | Potency [6] | Potency [8] | Potency (Aromatase (Homo sapiens))

C#CCO
inactive: Potency [7] | Potency [3] | Potency [5] | Potency [6] | Potency [8] | Potency [4] | Potency (Aromatase (Homo sapiens))

[O]=[Cr](=[O])([OH])[O][Cr](=[O])(=[O])[OH]
active: Potency (Aromatase (Homo sapiens)) 13.3 µM and 2.46 µM and 2.43 µM
inactive: Potency [2] | Potency [7] | Potency [3] | Potency [5] | Potency [6] | Potency [8] | Potency [4]

CC(C)N(C(=O)SC/C(Cl)=C/Cl)C(C)C
inactive: Potency [2] | Potency [7] | Potency [6] | Potency [8] | Potency [4]

Clc1cc(Cl)c(-c2cc(Cl)c(Cl)cc2Cl)cc1Cl
inactive: Potency [2] | Potency [3] | Potency [4] | Potency (Aromatase (Homo sapiens))

S=C=NCCc1ccccc1
inactive: Potency [2] | Potency [7] | Potency [3] | Potency [5] | Potency [4] | Potency (Aromatase (Homo sapiens))
active: Potency [6] 54.6 µM

O.O.O.O=C([O-])[C@H]([O-])[C@@H]([O-])C(=O)[O-].O=C([O-])[C@H]([O-])[C@@H]([O-])C(=O)[O-].[K+].[K+].[Sb+3].[Sb+3]
active: Potency [7] 17.5 µM [inhibitor]
inactive: Potency [2] | Potency [3] | Potency [5]

CCC(C)Nc1c([N+](=O)[O-])cc(C(C)(C)C)cc1[N+](=O)[O-] (centres undefined)
active: Potency [6] 61.1 µM
inactive: Potency [7] | Potency [3] | Potency [5] | Potency [8] | Potency [4] | Potency (Aromatase (Homo sapiens))

FC(F)C(F)(F)OCC(Cn1cncn1)c1ccc(Cl)cc1Cl (centres undefined)
inactive: Potency [4]
active: Potency [1] 60.8 µM | Potency (Aromatase (Homo sapiens)) 7.65 µM

CC1=C2C[C@H]3[C@@H](CC=C4C[C@@H](O)CC[C@@]43C)[C@@H]2CC[C@]12O[C@@H]1C[C@H](C)CN[C@H]1[C@H]2C
inactive: Potency [2] | Potency [7] | Potency [3] | Potency [5] | Potency [6] | Potency [8] | Potency (Aromatase (Homo sapiens))

O=[N+]([O-])c1cccc2cccc([N+](=O)[O-])c12
inactive: Potency [2] | Potency [3] | Potency [4]

O=[N+]([O-])[O-].[Tl+]
active: Potency (Aromatase (Homo sapiens)) 69.1 µM
inactive: Potency [3] | Potency [4]

Oc1cc(Cl)cc(Cl)c1
inactive: Potency [2] | Potency [3] | Potency [5] | Potency [6] | Potency [8] | Potency [4]

Oc1ccc([C@H]2CNCc3c2ccc(O)c3O)cc1O
inactive: Potency [2] | Potency [7] | Potency [5] | Potency [6] | Potency [8] | Potency [4] | Potency (Aromatase (Homo sapiens))

Cc1c([N+](=O)[O-])cc2c(c1[N+](=O)[O-])C(C)(C)CC2(C)C
inactive: Potency [2] | Potency [3] | Potency [4]
active: Potency [5] 21.9 µM [inconclusive] | Potency [8] 15.4 µM | Potency (Aromatase (Homo sapiens)) 27.3 µM

ClC1=C(Cl)[C@]2(Cl)[C@@H]3[C@H]4C[C@H]([C@@H]5O[C@H]45)[C@@H]3[C@@]1(Cl)C2(Cl)Cl
inactive: Potency [2] | Potency [7] | Potency [3] | Potency [5] | Potency [6] | Potency [8] | Potency [4] | Potency (Aromatase (Homo sapiens))

O=S(=O)(NS(=O)(=O)C(F)(F)F)C(F)(F)F
inactive: Potency [3] | Potency [4]
